Test results taken from PubChem BioAssay.
Calls of active or inactive are those of the source.

Key:
[1] = tested on: Plasmodium falciparum Sir2 (PF13_0152, Sir2A); assay: Plasmodium falciparum Sir2A binding compounds – biochemical, small-molecule microarray, 635 nm fluorescence, primary screen (AID 1098); conditions: fluorescence 635 nm, higher = more signal;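 note: score merges spot fluorescence intensity with its signal-to-noise ratio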
[2] = probe aDKK1 binding to arrayed compounds – biochemical, biotinylated probe, 635/667 nm fluorescence, primary screen (AID 1099); conditions: small-molecule microarray, higher = more signal;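 note: score merges 667nm spot fluorescence with signal to noise across triplicate slides; reference of the scale not given here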
[3] = probe aCHRDL2 binding to arrayed compounds – biochemical, biotinylated probe, 635/667 nm fluorescence, primary screen (AID 1100); conditions: small-molecule microarray, higher = more signal
[4] = change in splice reporter luminescence, either direction, cell-based, HEK293, spliceosome inhibition project, primary screen (AID 1101); conditions: HEK293 splicing luciferase reporter, 24 h, higher = more signal, called active from +8 up or from −8 down;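 note: HEK293 cells carrying a splicing-competent luciferase reporter gene; test concentration not given here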
[5] = molecular target: Fibroblast growth factor 10 (Homo sapiens) (UniProt O15520); assay: compounds binding fibroblast growth factor 10 – biochemical, small-molecule microarray, 635 nm fluorescence, primary screen (AID 1102); conditions: FGF10 binding, fluorescence 635 nm, higher = more signal
[6] = tested on: glycogen synthase kinase-3 (GSK3A per assay name; protocol says GSK3B); assay: compounds binding glycogen synthase kinase-3 – biochemical, small-molecule microarray, 635 nm fluorescence, GSK3A, primary screen (AID 1103); conditions: fluorescence 635 nm, higher = more signal; note: the record names both GSK3A and GSK3B
[7] = molecular target: Epidermal growth factor receptor (Homo sapiens) (UniProt P00533); assay: compounds binding epidermal growth factor receptor – biochemical, small-molecule microarray, 635 nm fluorescence, primary screen (AID 1104); conditions: EGFR binding, higher = more signal;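 note: score merges 667 nm emission intensity with spot signal to noise over triplicate slides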
[8] = molecular target: Follistatin-related protein 3 (Homo sapiens) (UniProt O95633); assay: compounds binding follistatin-related protein 3 – biochemical, small-molecule microarray, 635 nm fluorescence, primary screen (AID 1105); conditions: FSTL3 binding, higher = more signal;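 note: score merges emission near 667 nm and signal to noise per printed spot across three slides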
[9] = molecular target: Dickkopf-related protein 1 (Homo sapiens) (UniProt O94907); assay: small molecules binding DKK1 protein – biochemical, small-molecule microarray, 635 nm fluorescence scan, primary screen (AID 1106); conditions: higher = more signal;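 note: score merges emission near 667 nm with signal to noise over three replicate slides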
[10] = tested on: Inhibin beta A chain (activin A); assay: small molecules binding activin A – biochemical, small-molecule microarray, 635 nm fluorescence scan, primary screen (AID 1107); conditions: INHBA, higher = more signal;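 note: mouse activin A protein probed at 4.33 µg/mL on printed slides; score merges bound-protein fluorescence near 667 nm with spot signal-to-noise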

Chain of Fibroblast growth factor 10 (Homo sapiens) (O15520 whole entry, looked up): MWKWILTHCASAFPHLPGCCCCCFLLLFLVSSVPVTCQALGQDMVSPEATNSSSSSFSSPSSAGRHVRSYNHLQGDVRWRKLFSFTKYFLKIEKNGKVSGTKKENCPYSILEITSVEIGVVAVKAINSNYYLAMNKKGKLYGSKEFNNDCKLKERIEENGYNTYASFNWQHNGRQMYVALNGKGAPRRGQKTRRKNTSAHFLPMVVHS
Chain of Epidermal growth factor receptor (Homo sapiens) (P00533 whole entry, looked up): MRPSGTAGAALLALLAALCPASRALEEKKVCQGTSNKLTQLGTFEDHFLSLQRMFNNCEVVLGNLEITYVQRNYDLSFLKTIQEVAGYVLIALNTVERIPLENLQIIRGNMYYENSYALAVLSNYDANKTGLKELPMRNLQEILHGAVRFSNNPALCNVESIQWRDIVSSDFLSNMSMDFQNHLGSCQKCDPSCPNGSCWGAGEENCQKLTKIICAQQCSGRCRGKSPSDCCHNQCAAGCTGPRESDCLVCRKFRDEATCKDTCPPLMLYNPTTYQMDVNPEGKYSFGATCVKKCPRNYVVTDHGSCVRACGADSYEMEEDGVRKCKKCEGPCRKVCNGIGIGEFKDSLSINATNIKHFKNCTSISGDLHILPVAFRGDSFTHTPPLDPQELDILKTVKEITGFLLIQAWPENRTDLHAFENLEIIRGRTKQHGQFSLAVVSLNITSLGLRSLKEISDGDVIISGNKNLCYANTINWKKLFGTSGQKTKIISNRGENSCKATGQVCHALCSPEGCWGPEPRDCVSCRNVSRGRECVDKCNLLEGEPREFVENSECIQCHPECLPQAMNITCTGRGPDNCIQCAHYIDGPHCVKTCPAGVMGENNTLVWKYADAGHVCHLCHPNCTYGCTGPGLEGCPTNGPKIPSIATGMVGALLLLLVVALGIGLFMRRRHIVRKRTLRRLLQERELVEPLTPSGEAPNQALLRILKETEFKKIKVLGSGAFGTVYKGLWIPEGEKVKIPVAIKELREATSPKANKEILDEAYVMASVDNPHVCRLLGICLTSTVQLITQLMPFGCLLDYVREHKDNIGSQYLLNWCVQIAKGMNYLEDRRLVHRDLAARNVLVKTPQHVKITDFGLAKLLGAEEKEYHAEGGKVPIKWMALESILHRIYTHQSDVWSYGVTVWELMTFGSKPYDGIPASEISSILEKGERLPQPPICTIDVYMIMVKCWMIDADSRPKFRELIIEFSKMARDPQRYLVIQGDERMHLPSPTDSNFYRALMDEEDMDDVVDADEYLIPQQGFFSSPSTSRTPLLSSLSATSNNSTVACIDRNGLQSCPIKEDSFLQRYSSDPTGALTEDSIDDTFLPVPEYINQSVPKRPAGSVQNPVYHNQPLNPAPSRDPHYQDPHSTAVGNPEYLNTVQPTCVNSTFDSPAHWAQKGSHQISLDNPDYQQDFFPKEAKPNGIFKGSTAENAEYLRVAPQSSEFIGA
Chain of Dickkopf-related protein 1 (Homo sapiens) (O94907 whole entry, looked up): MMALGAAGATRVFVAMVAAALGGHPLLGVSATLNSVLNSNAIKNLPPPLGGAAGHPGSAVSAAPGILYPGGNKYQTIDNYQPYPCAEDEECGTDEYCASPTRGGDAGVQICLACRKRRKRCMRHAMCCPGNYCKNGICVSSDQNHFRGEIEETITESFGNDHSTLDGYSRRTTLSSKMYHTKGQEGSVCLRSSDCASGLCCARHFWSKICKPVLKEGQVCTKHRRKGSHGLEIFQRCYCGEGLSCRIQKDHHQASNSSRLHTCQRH
Chain of Follistatin-related protein 3 (Homo sapiens) (O95633 whole entry, looked up): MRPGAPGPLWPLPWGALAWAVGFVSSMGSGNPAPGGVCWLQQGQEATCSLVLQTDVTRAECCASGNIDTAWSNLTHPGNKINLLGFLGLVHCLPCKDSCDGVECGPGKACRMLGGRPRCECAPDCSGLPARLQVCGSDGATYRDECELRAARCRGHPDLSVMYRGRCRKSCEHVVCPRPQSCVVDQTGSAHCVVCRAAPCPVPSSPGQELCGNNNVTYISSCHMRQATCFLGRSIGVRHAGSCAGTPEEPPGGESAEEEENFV

| SMILES | composite z-score [1] | composite z-score [2] | composite z-score [3] | z-score [4] | composite z-score [5] | composite z-score [6] | composite z-score [7] | composite z-score [8] | composite z-score [9] | composite z-score [10] |
| --- | --- | --- | --- | --- | --- | --- | --- | --- | --- | --- |
| O=C(Cc1ccccc1)[C@H]1C2C=CCCC(c3ccccc3)=C2CN1Cc1ccccc1 (stereo not given in full) | -0.313 | -0.138 | -0.191 | -0.445 (inactive) | -0.0435 | -0.117 | -0.097 | -0.137 | 0.191 | 0.707 |
| O=C1C[C@]2(c3ccc([N+](=O)[O-])cc3)C(=O)N(C3CC3)c3cc(CO)ccc3[C@H]2N1CC12CC3CC(CC(C3)C1)C2 | 0.437 | -0.105 | 0.617 | -0.922 (inactive) | -0.511 | -0.393 | -0.951 | -0.924 | -0.769 | -0.383 |
| CS(=O)(=O)CCOC(=O)C1=CC(c2ccc(CO)cc2)=CC(C2CC2)N(Cc2sc3ccccc3c2Cl)C=C1C(=O)OCCS(C)(=O)=O (stereo not given) | 0.677 | 0.251 | 0.365 | 2.53 (inactive) | 0.686 | 0.519 | 0.645 | 1.21 | 0.334 | 1.63 |
| CC(C)C[C@@H]1NC(=O)[C@@H]2C[C@H](C(=O)NCCCCCCN)[C@H](c3cccc(OCCO)c3)N2C1=O | 1.55 | 0.286 | 0.532 | 0.138 (inactive) | 1.13 | 0.712 | 0.0515 | 1.08 | 0.236 | 0.775 |
| CCCN1C(=O)[C@@]2(Cc3ccccc31)N=C(c1ccc(OCCCO)cc1)O[C@H]2c1ccccc1 | 1.48 | 0.402 | 0.949 | -1.46 (inactive) | 0.988 | 1.23 | -0.286 | 0.191 | 0.335 | 0.873 |
| C=CC[C@@H](OC(=O)Nc1ccc(OC)cc1)c1ccc(O)c(F)c1 | 1.69 | -0.0015 | 0.74 | -1.95 (inactive) | -0.549 | -0.363 | -1.2 | -0.741 | -0.658 | 0.19 |
| NCCCCCNC(=O)[C@H]1C[C@H]2C(=O)N3CCC[C@H]3C(=O)N2[C@H]1c1cccc(OCCO)c1 | 0.685 | 0.583 | 1.1 | 0.125 (inactive) | 0.68 | 0.703 | -0.525 | -0.515 | -0.331 | 0.896 |
| COC(=O)[C@@]1(Cc2ccc(F)cc2)[C@H]2c3cc(C(=O)N(C)C)n(Cc4ccc(OC(F)(F)F)cc4)c3C[C@H]2CN1C(=O)c1ccccc1 | 0.19 | -0.0448 | 0.183 | 1.32 (inactive) | 0.251 | 0.22 | 0.18 | 0.298 | 0.0583 | 0.401 |
| CCCC[C@@H](O)C1=C(COc2ccccc2)C[C@H]2C(=O)N(Cc3ccccc3)C(=O)[C@H]2[C@H]1CO | 0.146 | -0.302 | -0.195 | -0.249 (inactive) | 0.574 | -0.0802 | 0.357 | 0.78 | 0.638 | 0.526 |
| O=C(NCc1ccc(F)cc1)[C@H]1C[C@H]2C(=O)NCC(=O)N2[C@H]1c1ccc(O)cc1 | 1.01 | 0.207 | 0.112 | -0.12 (inactive) | 1.37 | -0.88 | 0.297 | 0.138 | 0.787 | 0.43 |
| CCCC[C@@H](O)C1=C(COC)C[C@H]2C(=O)N(Cc3ccccc3)C(=O)[C@H]2[C@H]1CO | 0.516 | -0.449 | -0.815 | 0.296 (inactive) | 0.822 | 0.464 | 0.26 | 1 | 0.972 | 0.44 |
| [N-]=[N+]=Nc1ccccc1C[C@]1(C(=O)O)COC(c2ccc(OCCCO)cc2)=N1 | 1.15 | 0.336 | 0.829 | -1.08 (inactive) | -0.51 | -1.1 | -0.473 | -0.543 | -0.885 | 0.764 |
| COc1ccc([Si](C)(C)[C@@H]2[C@@H](CC(=O)N3CCC[C@H]3CO)O[C@]3(C(=O)N(Cc4cccc(N5C(=O)COc6ccccc65)c4)c4ccccc43)[C@H]2C)cc1 | 0.911 | -0.0948 | 0.157 | -1.06 (inactive) | 0.723 | 0.746 | 0.447 | 0.579 | 0.173 | 0.615 |
| COCCOC(=O)N1C(=O)[C@@]2(c3cc(C#CCCO)ccc31)[C@H](C(=O)Nc1nc3ccccc3s1)[C@H]1C(=O)O[C@H](c3ccccc3)[C@H](c3ccccc3)N1[C@@H]2c1ccc(O)cc1 | 0.972 | 0.513 | 0.355 | -0.221 (inactive) | 1.16 | 1.34 | 0.989 | 1.43 | 0.957 | 0.211 |
| COc1ccc([Si](C)(C)[C@H]2[C@H](CC(=O)N(CCO)Cc3ccccc3)O[C@@]3(C(=O)N(C)c4c(Br)cc(C)cc43)[C@@H]2C)cc1 | 0.827 | -0.0876 | -0.356 | -1.34 (inactive) | 0.968 | 0.691 | 1.19 | 1.18 | 0.766 | 0.611 |
| CCOC(=O)C1=CC[C@@H](c2ccccc2F)N(S(=O)(=O)c2ccc(C)cc2)[C@H]1c1ccccc1 | 0.441 | 0.128 | -0.106 | -1.12 (inactive) | 0.801 | 1.16 | 0.486 | 0.766 | 0.253 | 0.713 |
| C=CCNC(=O)[C@@H]1[C@H]2C(=O)O[C@H](c3ccccc3)[C@H](c3ccccc3)N2[C@H](c2ccc(OCCO)cc2)[C@@]12C(=O)N(C(=O)OCCOC)c1ccc(C#Cc3ccc(OC)cc3)cc12 | 1.29 | 0.0181 | 0.299 | -1.33 (inactive) | 0.753 | 1.27 | 0.356 | 1.34 | 0.489 | 0.688 |
| C=CCC(OC(C)=O)[C@@H]1[C@@H](N(Cc2cc3ccccc3o2)C(=O)Cc2ccc(F)cc2)c2cc(OCCCO)ccc2N1C(=O)Cc1ccc2ccccc2c1 (stereo not given in full) | -0.255 | -0.203 | 0.426 | -0.123 (inactive) | -0.108 | -0.657 | -0.805 | -0.656 | -0.607 | 0.779 |
| COCCOC(=O)N1C(=O)[C@@]2(c3cc(C#CC4=CCCCC4)ccc31)[C@H](c1ccccc1OCCO)N1[C@H](c3ccccc3)[C@H](c3ccccc3)OC(=O)[C@H]1[C@@H]2C(=O)NC[C@H](O)c1ccccc1 | 1.53 | 0.036 | -0.135 | -1.76 (inactive) | 1.19 | 1.3 | 0.741 | 1.42 | 0.752 | 0.755 |
| C=CCN1C(=O)[C@]2(CCC(=O)OC(C)(C)C)N=C(c3ccc(OCCCO)cc3)O[C@@H]2c2ccccc21 | 0.765 | 0.177 | 0.947 | -1.82 (inactive) | -0.184 | 0.298 | 0.348 | 0.635 | 0.384 | 1.18 |
| CCOC(=O)C[C@H]1[C@H](OC(=O)c2cc3ccccc3oc2=O)[C@@H](NC(=O)CC(C)C)c2cc(OCCCO)ccc2N1C(=O)c1ccc2ccccc2n1 | 0.342 | -0.12 | -0.53 | 0.0136 (inactive) | 1.32 | 0.998 | 0.548 | 1.14 | 0.409 | 0.413 |
| COCCOC(=O)N1C(=O)[C@@]2(c3cc(C#CCC(C(=O)OC)C(=O)OC)ccc31)[C@H](c1ccc(OCCO)cc1)N1[C@H](c3ccccc3)[C@H](c3ccccc3)OC(=O)[C@H]1[C@@H]2C(=O)N1CCc2cc(OC)c(OC)cc2C1 | 0.752 | 0.258 | 0.0031 | 0.414 (inactive) | 1.4 | 1.31 | 0.76 | 1.28 | 0.411 | 0.622 |
| C=C(C(=O)CC[C@H](OC(=O)c1ccccc1-c1ccccc1C(=O)O)c1cccc(OCCO)c1)C(C)C | 0.627 | 0.414 | -0.265 | -0.369 (inactive) | 0.353 | -0.418 | -0.803 | 0.0151 | 0.0159 | 0.495 |
| COCCOC(=O)N1C(=O)[C@@]2(c3cc(C#CC4=CCCCC4)ccc31)[C@H](C(=O)Nc1nc3ccccc3s1)[C@H]1C(=O)O[C@H](c3ccccc3)[C@H](c3ccccc3)N1[C@@H]2c1ccc(O)cc1 | 0.61 | 0.157 | -0.0764 | 0.111 (inactive) | 0.669 | 1.28 | 0.635 | 0.918 | 1.11 | 0.872 |
| CN(C)C(=O)[C@@]1(Cc2ccccc2)N=C(c2ccc(OCCCO)cc2)O[C@H]1c1ccccc1 | 1.46 | 1.26 | 1.24 | -0.24 (inactive) | 1.2 | 1.18 | -0.591 | 0.109 | -0.273 | 0.139 |
| COC(=O)[C@@]1(Cc2ccc(OC)cc2)[C@H]2c3cc(C(=O)N(C)C)n(Cc4ccc(C)o4)c3C[C@H]2CN1C(=O)c1ccccc1 | 1.34 | 0.766 | 0.923 | 4.83 (inactive) | 0.251 | 1.18 | -0.102 | 0.514 | -0.716 | 0.861 |
| COC(=O)C1=CC(CCCO)=CC(c2cccs2)N(C)C=C1C(=O)OC (stereo not given) | 1.52 | 0.122 | 0.187 | 0.844 (inactive) | -0.604 | -1.39 | -0.904 | 0.0507 | -0.442 | 0.788 |
| CC(C)C(CO)N1C(=O)[C@@H]2C3C(=O)OCCC/C=C\[C@H]3OC23C=CCN(c2ccc4ccccc4c2)C(=O)[C@@H]13 (stereo not given in full) | 0.552 | -0.167 | 0.375 | -0.298 (inactive) | 0.0329 | -1.01 | -1.2 | -0.602 | -0.4 | 0.791 |
| COC(=O)C/C=C/C[C@]1(O)C(=O)N(C)c2ccccc21 | -0.262 | -0.299 | -0.802 | -1.38 (inactive) | 0.791 | 0.605 | 0.784 | 0.616 | 0.949 | 0.587 |
